Bioassay records from PubChem BioAssay.
HT1080-NT tox: kills 2HG-producing HT-1080-NT fibrosarcoma cells; HT-1080-NT fibrosarcoma viability, CellTiter-Glo ATP luminescence, 48 h; Potency, µM (highest dose often 46.1 µM), without a hit: top-dose activity, negative = less viability, most hits filed as cytotoxic; actives 1.6% (n = 360,000);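 also: NT is the 2HG producing partner of a matched IDH1 knockdown line; 0% = DMSO-treated cells and -100% = media-only wells without cells; nearly all actives have a fitted effect of over 55% in size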
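HT-1080-NT fibrosarcoma cells (2HG-overproducing), 750 cells/well in RPMI with 5% FBS, dosed after 2 h and incubated 48 h at 37C. CellTiter-Glo luminescence normalized to DMSO and no-cell wells; concentration-response curves fitted and classed.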
DT40 TDP1 CPT: growth inhibition of DT40 Tdp1-/-;hTDP1 cells with camptothecin (screen for TDP1 inhibitors). chicken DT40 Tdp1-/-;hTDP1 cells + 20 nM CPT, ATP luminescence, 48 h. Potency, µM (doses to about 46.2 µM), inactives show at the top dose activity change, negative = growth inhibition, usual class: inhibitors. actives 12% (n = 420,000). AID 686979; also: nearly all actives have a fitted effect of over 55% in size
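Cell growth measured by CellTiter-Glo luminescence after a minimum 48 h, 37 C compound exposure with 20 nM CPT in Tdp1-knockout DT40 cells stably expressing hTDP1, seeded 400/well; qHTS titration format.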
HT1080 IDH1KD tx: kills HT-1080 cells with IDH1 knockdown. HT-1080 IDH1 knockdown viability, ATP luminescence, 48 h. Potency, µM (highest dose often 46.1 µM), inactives show at the top dose activity, negative = toxicity, usual class: cytotoxic. actives 2% (n = 360,000). AID 686971;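 also: 0% = DMSO wells and -100% = cell-free medium wells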
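% activity derives from luminescence (CellTiter-Glo), normalised to DMSO and no-cell wells. HT-1080-IDH1KD cells, 750/well, had 48 h compound exposure at 37 °C.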
KB-3-1 cytotox: KB-3-1 parental cell cytotoxicity; AID 1347075; KB-3-1 viability, CellTiter-Glo ATP luminescence, 72 h; actives 1.4% (n = 400,000); Potency, µM (doses to about 46.1 µM), usual class: cytotoxic; also: nearly all actives have a fitted effect of over 60% in size
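KB-3-1 parental drug-naive adenocarcinoma cells in DMEM/10% FBS, incubated 72 h at 37 C with pin-transferred compounds across a concentration series. Viability by CellTiter-Glo luminescence; concentration-response curves fitted after normalization.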
TDP1 cell noCPT: qHTS for Inhibitors of human tyrosyl-DNA phosphodiesterase 1 (TDP1): qHTS in cells in absence of CPT; actives 15% (n = 420,000); Potency, µM (doses to about 46.2 µM), inactives show at the top dose activity change, negative = growth inhibition, actives largely listed as inhibitors; DT40 Tdp1-/- hTDP1 cells, no CPT, ATP luminescence, 48 h; also: nearly all actives have a fitted effect of over 55% in size
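Camptothecin absent (DMSO only). Human TDP1-complemented DT40 knockout cells, 400 cells/well, 37 °C for minimum 48 hr; ATP measured via CellTiter-Glo, 30 min dark incubation, luminescence.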
KB-V1 MDR tox: KB-V1 MDR subline cytotoxicity. KB-V1 MDR cells viability, CellTiter-Glo, 72 h. Potency, µM (titrated, usually from 46.1 µM), usual class: cytotoxic. actives 3.4% (n = 400,000). AID 1347076; also: nearly all actives have a fitted effect of over 60% in size
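KB-V1, DMEM (no phenol red) + 10% FBS; cpd pin-transferred, titration series; 72 h, 37 degrees C; CellTiter-Glo, luminescence. Data normalized, curve-fit.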
An asterisk follows results filed as active; [ ] = another dose, or the depositor's remark. Rows were chosen to be rich in hits. Some 19% of all compounds tested hit in one or more screens of this group. Calls follow the shape of the dose curve; as a rule, active = well fitted curve in the direction sought with a large enough effect; inconclusive = small, poorly fitted or top-dose-only effect, or another doubt; inactive = no such curve, though single readings can be large; an effect the other way counts as inactive or inconclusive. Unless noted, % is scaled to controls: 0 for no effect and ±100 for the full control effect; potency is read from the fitted curve at half-maximal effect.

`CC(OC(=O)/C=C/c1ccccc1Cl)C(=O)NC1CCCCC1C` (centres undefined) gave HT1080-NT tox -7%, DT40 TDP1 CPT -23%, HT1080 IDH1KD tx -28%, KB-3-1 cytotox inactive, TDP1 cell noCPT 2% and KB-V1 MDR tox inactive.
CN(Cc1ccccc1)C(=O)Cn1nnc(-c2ccccc2)c1COc1ccc2ccccc2c1 was read as HT1080-NT tox -23%, DT40 TDP1 CPT 23µM*, HT1080 IDH1KD tx -10%, KB-3-1 cytotox inconclusive, TDP1 cell noCPT 18µM* and KB-V1 MDR tox inactive.
For CC(O)c1nc2ccccc2n1CCCCOc1ccccc1 (centres undefined) the results were HT1080-NT tox -8%, DT40 TDP1 CPT -24%, HT1080 IDH1KD tx -1%, KB-3-1 cytotox inactive, TDP1 cell noCPT 15µM* and KB-V1 MDR tox inactive.
Cc1ccc(C)c(NC(=O)c2nnn(CC(=O)Nc3cccc(C)c3C)c2N)c1 was read as DT40 TDP1 CPT 2% and TDP1 cell noCPT -2%.
For Cc1ccccc1[C@H](NC1c2ccccc2C=Cc2ccccc21)P(=O)(c1ccccc1)c1ccccc1 the results were HT1080-NT tox 15µM*, DT40 TDP1 CPT inconclusive, HT1080 IDH1KD tx 13µM*, KB-3-1 cytotox inconclusive, TDP1 cell noCPT inconclusive and KB-V1 MDR tox inconclusive.
Screening C/C(=N\NC(N)=O)c1ccccc1Cl returned HT1080-NT tox 9%, DT40 TDP1 CPT 9%, HT1080 IDH1KD tx 13%, KB-3-1 cytotox inactive, TDP1 cell noCPT -16% and KB-V1 MDR tox inconclusive.
Screening CCOC(=O)c1c(NC(N)=O)sc(C)c1C returned HT1080-NT tox 0%, DT40 TDP1 CPT -24%, HT1080 IDH1KD tx 4%, KB-3-1 cytotox inactive, TDP1 cell noCPT -11% and KB-V1 MDR tox inconclusive.
For O/N=C/c1ccccc1OCc1ccc(Cl)cc1 the results were HT1080-NT tox -21%, DT40 TDP1 CPT -3%, HT1080 IDH1KD tx inconclusive, KB-3-1 cytotox inactive, TDP1 cell noCPT 0% and KB-V1 MDR tox inactive.
`O=c1oc2cc(O)ccc2cc1-c1ccc2c(c1)OCCO2` gave DT40 TDP1 CPT 13%[9.04 µM] and TDP1 cell noCPT -2%[9.04 µM].
Screening Cc1ccc(-c2csc(NC(=O)c3ccc4c(=O)n5c(nc4c3)CCCCC5)n2)cc1 returned HT1080-NT tox 12%, DT40 TDP1 CPT 10µM*, HT1080 IDH1KD tx 3%, KB-3-1 cytotox inactive, TDP1 cell noCPT 13µM* and KB-V1 MDR tox 10µM*.
Screening CNC(=S)N(Cc1ccc(OC)cc1)C1CC(=O)N(c2ccc(Cl)cc2)C1=O (centres undefined) returned HT1080-NT tox -23%, DT40 TDP1 CPT 16µM*, HT1080 IDH1KD tx -30%, KB-3-1 cytotox inconclusive, TDP1 cell noCPT 18µM* and KB-V1 MDR tox inactive.
For CC(NC(=O)CCc1nnc(-c2ccc(-c3ccccc3)cc2)o1)c1nccs1 (centres undefined) the results were HT1080-NT tox 0%, DT40 TDP1 CPT 26µM*, HT1080 IDH1KD tx -1%, KB-3-1 cytotox inactive, TDP1 cell noCPT 21µM* and KB-V1 MDR tox inactive.
For COc1ccc(N2CCN(Cc3nc4c(c(=O)n(C)c(=O)n4C)n3CC(C)=O)CC2)cc1 the results were HT1080-NT tox 3%, DT40 TDP1 CPT 13µM*, HT1080 IDH1KD tx -6%, KB-3-1 cytotox inactive, TDP1 cell noCPT 23µM* and KB-V1 MDR tox inconclusive.
O=C(CN1C(=O)/C(=C/c2ccc(F)cc2)SC1=S)N1CCN(CCc2ccccn2)CC1 was read as HT1080-NT tox -13%, DT40 TDP1 CPT 6.5µM*, HT1080 IDH1KD tx -9%, KB-3-1 cytotox inactive, TDP1 cell noCPT 2.3µM* and KB-V1 MDR tox inactive.
`COc1ccc(Cl)cc1Nc1ncnc2c1nc1n2CCCC1` gave DT40 TDP1 CPT 12µM* and TDP1 cell noCPT 16µM*.
For COc1ccccc1OCC(=O)N(Cc1ccc(N(C)C)cc1)CC1CCCO1 (centres undefined) the results were DT40 TDP1 CPT 23µM* and TDP1 cell noCPT 15µM*.
COc1ccc(COC(=O)c2[nH]c3c(c2C)C(=O)CC(c2ccc(OC)c(OC)c2)C3)cc1 (centres undefined) was read as DT40 TDP1 CPT 9.2µM* and TDP1 cell noCPT 6.5µM*.
Screening O=C(NCCCn1ccnc1)/C(=C\c1ccc(Br)cc1)NC(=O)c1ccccc1F returned HT1080-NT tox 0%, DT40 TDP1 CPT -11%, HT1080 IDH1KD tx 19% and TDP1 cell noCPT -29%.
`Cn1cccc1/C=N/NC(=O)c1cc2ccccc2cc1O` gave HT1080-NT tox -26%, DT40 TDP1 CPT -27%, HT1080 IDH1KD tx -25%, KB-3-1 cytotox inactive, TDP1 cell noCPT 21µM* and KB-V1 MDR tox inactive.
For CCOc1ccc(/C=C/c2cc[n+](C)c3ccccc23)cc1OCC the results were DT40 TDP1 CPT inconclusive, KB-3-1 cytotox inconclusive, TDP1 cell noCPT inconclusive and KB-V1 MDR tox inactive.
`O=C1NC(=S)S/C1=C/c1ccc(OC(=O)c2ccco2)cc1` gave HT1080-NT tox -4%, DT40 TDP1 CPT inconclusive, HT1080 IDH1KD tx -3%, KB-3-1 cytotox inactive, TDP1 cell noCPT -8% and KB-V1 MDR tox inactive.
`Oc1cc(Nc2cccnc2)cc2cccnc12` gave KB-3-1 cytotox 21µM* and KB-V1 MDR tox inactive.
Screening COc1ccc(NS(=O)(=O)c2ccc(NS(=O)(=O)c3cccs3)cc2)cc1 returned HT1080-NT tox -7%, DT40 TDP1 CPT 31%, HT1080 IDH1KD tx -1%, KB-3-1 cytotox inactive, TDP1 cell noCPT -1% and KB-V1 MDR tox inactive.
Screening COc1cccc(C(c2sc3nc(-c4ccco4)nn3c2O)N2CCC(C)CC2)c1 (centres undefined) returned DT40 TDP1 CPT 7%, KB-3-1 cytotox inactive, TDP1 cell noCPT -12% and KB-V1 MDR tox inactive.
Screening Cc1ccc(C(=O)/C=C/c2c[nH]c3ccccc23)cc1 returned HT1080-NT tox inconclusive, DT40 TDP1 CPT -9%, HT1080 IDH1KD tx inconclusive, KB-3-1 cytotox inactive, TDP1 cell noCPT -18% and KB-V1 MDR tox inactive.
`COc1ccccc1NC(=O)Cn1cnc2c(nc3n2CCCCC3)c1=O` gave HT1080-NT tox 7%, DT40 TDP1 CPT 24%, HT1080 IDH1KD tx -10%, KB-3-1 cytotox inactive, TDP1 cell noCPT -8% and KB-V1 MDR tox inactive.
